{"source": "PubChem BioAssay (NCATS)", "note": "Inconclusive results are not listed. Where a call stands in place of a potency, no number is given. Activity calls are given as the source filed them. The call rests on the fitted dose curve; in most records, active means well fitted inhibition curve with a large enough effect; inconclusive means small, poorly fitted or top-dose-only effect; inactive means flat fitted curve, though single readings scatter.", "data": [{"target": "Voltage-gated inwardly rectifying potassium channel KCNH2 (Homo sapiens) (UniProt Q12809)", "sequence (Q12809 whole entry, looked up)": "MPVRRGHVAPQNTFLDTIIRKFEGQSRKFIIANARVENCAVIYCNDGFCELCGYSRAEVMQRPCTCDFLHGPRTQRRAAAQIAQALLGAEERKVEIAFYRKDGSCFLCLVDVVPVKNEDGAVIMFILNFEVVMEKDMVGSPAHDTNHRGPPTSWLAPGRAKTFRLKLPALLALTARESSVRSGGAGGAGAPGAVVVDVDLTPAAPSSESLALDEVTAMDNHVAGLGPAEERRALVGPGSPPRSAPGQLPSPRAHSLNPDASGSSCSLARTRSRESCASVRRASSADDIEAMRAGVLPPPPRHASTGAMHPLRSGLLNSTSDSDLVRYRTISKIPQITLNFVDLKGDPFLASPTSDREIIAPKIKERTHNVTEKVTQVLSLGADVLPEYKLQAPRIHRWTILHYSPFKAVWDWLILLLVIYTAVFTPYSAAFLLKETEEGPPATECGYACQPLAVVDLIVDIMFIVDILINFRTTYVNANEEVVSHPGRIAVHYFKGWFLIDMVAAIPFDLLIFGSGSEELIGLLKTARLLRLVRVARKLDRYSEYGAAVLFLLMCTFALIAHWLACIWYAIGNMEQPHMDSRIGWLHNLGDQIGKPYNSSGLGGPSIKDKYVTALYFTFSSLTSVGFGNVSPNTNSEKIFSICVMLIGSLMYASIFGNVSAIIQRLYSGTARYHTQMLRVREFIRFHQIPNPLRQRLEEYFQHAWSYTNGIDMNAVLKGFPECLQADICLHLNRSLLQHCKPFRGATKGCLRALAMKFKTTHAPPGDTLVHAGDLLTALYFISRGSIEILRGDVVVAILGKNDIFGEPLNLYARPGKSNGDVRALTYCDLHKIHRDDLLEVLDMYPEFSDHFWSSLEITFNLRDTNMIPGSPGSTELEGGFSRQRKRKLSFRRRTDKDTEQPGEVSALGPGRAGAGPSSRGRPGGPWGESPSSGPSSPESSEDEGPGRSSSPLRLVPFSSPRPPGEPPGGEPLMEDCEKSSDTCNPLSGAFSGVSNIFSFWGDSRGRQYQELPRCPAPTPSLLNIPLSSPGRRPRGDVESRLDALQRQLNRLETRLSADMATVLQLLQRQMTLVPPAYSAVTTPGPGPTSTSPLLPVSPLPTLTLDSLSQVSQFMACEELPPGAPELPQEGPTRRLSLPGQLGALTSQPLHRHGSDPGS", "test": "qHTS Assay for Small Molecule Inhibitors of the Human hERG Channel Activity (AID 588834);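 further: top concentration of the series differs between compounds; lower thallium flux fluorescence means stronger hERG block; nearly all actives have a fitted effect of over 50% in size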", "settings": "U2OS BacMam hERG, FluxOR thallium flux fluorescence; series mostly up to 92.2 µM", "source_text": "NIH Chemical Genomics Center [NCGC]\nNational Institutes of Environmental Health Sciences [NIEHS]\nNational Toxicology Program [NTP]\nWe have developed a 1536-well cell-based assay for quantitative high throughput screening (qHTS) to determine in vitro hERG channel blockage as a measure of cardio toxicity with small molecules. This particular assay uses the U2OS cell line which is derived from human osteosarcoma.\nNCGC Assay Protocol Summary:\nHERG assay (FluxORTM thallium flux assay) was initially developed by Invitrogen/Molecular Probes, and then miniaturized into 1536-well plate in a homogeneous format by NCGC. This assay measures the activity of potassium channel using thallium dye (FluxOR) flux as surrogate measurement for potassium into the cells with a FDSS-7000 kinetic plate reader (Hamamatsu Corp., Hamamatsu City, Japan). The hERG ion channel is transduced into mammalian cells (U2OS) using a baculovirus (Bacmam) construct harboring the hERG K+ ion channel. So far we screened LOPAC1280 library (Sigma), the NTP collection of 1408 compounds, and the NCGC Pharmaceutical Collection (NPC), in which many well defined HERG blockers are present. The rank order potencies of many of these compounds are similar to that of other HERG assays (membrane potential, Rb+ flux, patch clamp, etc). This quick and homogeneous assay is also found to be sensitive, specific, and robust.\nUsing the FluxORTM thallium flux assay, the activity of potassium channel using thallium dye (FluxOR) flux as surrogate measurement for potassium into the cells was measured in the U2OS cell line transduced with hERG K+ ion channel using a baculovirus (Bacmam) using Opti-MEM medium (Invitrogen) containing 2% fetal calf serum (FCS, HyCone) following loading buffer addition, compound treatment for around 10 minutes and finally adding stimulation buffer. The assay was performed in black clear Kalypsys 1536-well plates. In the screen, Astemizole was used as positive controls. Library compounds were measured for their ability to cause hERG channel blockage in the cell line, as reflected by a decrease in fluorescence intensity, in a concentration-dependent manner. […] AC50 values were determined from concentration-response data modeled with the standard Hill equation.\nqHTS protocol for hERG-U2OS cellular assay\n[Step] [Parameter] [Value] [Description]\n1. Day 1: Replace medium in 70-80% confluent T225 flask with 2.5 mL of hERG-BacMam virus plus 12.5 mL of phosphate buffered saline (PBS) (corresponding roughly to a multiplicity of infection ratio of 100 virus particles/cell)\n2. Incubation: 4 hrs @ room Temperature in Dark\n3. Reagent; Remove virus; wash once with 25 ml DPBS\n4. Reagent; 35 ml culture medium\n5. Incubation; 37 °C overnight\n6. Day2: Reagent; 3 uL; 2000 U2OS cells/well\n7. Time; 4 hr; 37 °C incubation\n8. Loading buffer; 1 uL; 0.7X;\n9. Incubation: 1hr @ RT in Dark.\n12. Time; 10min; 37 °C incubation\n13. Read fluorescence Intensity on FDSS for 10 Sec with 1 sec interval\n14. Reagent; 1 uL; stimulation buffer\n15. Read fluorescence Intensity on FDSS for 2 min with 1 sec interval\n16. Detection; Fluorescence Intensity; FDSS", "values": [{"compound": "Cc1cccnc1", "Potency": "inactive"}, {"compound": "Oc1ccc(O)c2c(O)cccc12", "Potency": "inactive"}, {"compound": "Clc1nc2ccccc2nc1Cl", "Potency": "inactive"}, {"compound": "Cc1cc(=O)oc2cc(O)cc(O)c12", "Potency": "inactive"}, {"compound": "O=[N+]([O-])c1ccc(F)cc1F", "Potency": "inactive"}, {"compound": "Nc1cc([N+](=O)[O-])ccc1O", "Potency": "inactive"}, {"compound": "O=C(O)c1cc(N=Nc2ccc([N+](=O)[O-])cc2)ccc1O", "Potency": "inactive"}, {"compound": "CC(C)S", "Potency": "inactive"}, {"compound": "Oc1ccc2c(c1)OCO2", "Potency": "inactive"}, {"compound": "C=C1CC[C@H](O)C/C1=C/C=C1\\CCC[C@]2(C)[C@@H]([C@H](C)CCCC(C)C)CC[C@@H]12", "Potency": "inactive"}, {"compound": "Nc1ccc(N)c(Cl)c1", "Potency": "inactive"}, {"compound": "C/C=C/C=C/C=O", "Potency": "inactive"}, {"compound": "CC(/C=C/C=C(C)/C=C/C(=O)O)=C\\C=C\\C=C(C)\\C=C\\C=C(C)\\C=C\\C(=O)O", "Potency": "inactive"}, {"compound": "CC(=O)Nc1cccc(C)c1", "Potency": "inactive"}, {"compound": "Cc1ccc(S(N)(=O)=O)cc1", "Potency": "inactive"}, {"compound": "O=C(O)c1ccc([N+](=O)[O-])cc1", "Potency": "inactive"}, {"compound": "C=Cc1cccc(C)c1", "Potency": "inactive"}, {"compound": "COc1ccc(C)cc1N", "Potency": "inactive"}, {"compound": "CCCCC(CC)COP(=O)(OCC(CC)CCCC)OCC(CC)CCCC", "note": "(stereo not given)", "Potency": "inactive"}, {"compound": "CC(=O)c1ccc(Cl)c(Cl)c1Cl", "Potency": "inactive"}, {"compound": "C=CC1CO1", "note": "(stereo not given)", "Potency": "inactive"}, {"compound": "NC(=O)c1ccc([N+](=O)[O-])cc1", "Potency": "inactive"}, {"compound": "c1cc2c3c(c1)ccc1cccc(c13)C2", "Potency": "inactive"}, {"compound": "O=C=Nc1ccc(Cl)c(Cl)c1", "Potency": "inactive"}, {"compound": "O=c1[nH]ncc2ccccc12", "Potency": "inactive"}, {"compound": "Cc1ccc(N)cc1[N+](=O)[O-]", "Potency": "inactive"}, {"compound": "Nc1ccc2c(c1)C(=O)c1ccccc1C2=O", "Potency": "inactive"}, {"compound": "Nc1cc(C(=O)O)c(O)c(S(=O)(=O)O)c1", "Potency": "inactive"}, {"compound": "OC1CCCCC1", "Potency": "inactive"}, {"compound": "O=[N+]([O-])c1cc(N(CCO)CCO)ccc1NCCO", "Potency": "inactive"}, {"compound": "CCCCCCCCC1CO1", "note": "(stereo not given)", "Potency": "inactive"}, {"compound": "Cc1c2ccccc2c(C)c2c1ccc1ccccc12", "Potency": "inactive"}, {"compound": "Cc1cc2nc(N)sc2cc1C", "Potency": "inactive"}, {"compound": "Nc1ccc(-c2ccc(N)c(O)c2)cc1O", "Potency": "inactive"}, {"compound": "c1ccc(COCc2ccccc2)cc1", "Potency": "inactive"}, {"compound": "Oc1cc(Cl)cc(Cl)c1Cl", "Potency": "inactive"}, {"compound": "OCC(CO)(CBr)CBr", "Potency": "inactive"}, {"compound": "C[C@@H]1CC2(OC(O)[C@]3(C)O[C@H]23)O[C@H]2C[C@@]3(C)[C@@H]4CC[C@H]5C(C)(C)C(O[C@@H]6OC[C@@H](O)[C@H](O)[C@H]6O)CC[C@@]56C[C@@]46CC[C@]3(C)[C@@H]12", "note": "(stereo not given in full)", "Potency": "inactive"}, {"compound": "CC(=O)OC(C(=O)c1ccccc1)c1ccccc1", "note": "(stereo not given)", "Potency": "inactive"}, {"compound": "CC(CCC(=O)O)(c1ccc(O)cc1)c1ccc(O)cc1", "Potency": "inactive"}]}]}
